{
  "source": "PubChem BioAssay AID624442",
  "about": "(Broad Institute, 2012)",
  "note": "Unmarked numbers belong to inactive results.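 Rule for the calls: active = activation curve reaches 40% at a concentration no higher than the top valid dose tested; inactive = signal falling instead of rising, plus the rest.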",
  "data": [
    {"experiment": "cellular ROS inducers, fluorescent dye readout – U2OS cells, fluorescence, dry powder, set 2, dose response (AID 624442)", "settings": "U2OS ROS induction, H2DCF-DA fluorescence, active compounds read high; at 38 µM unless noted", "values": [
      {"smiles": "Nc1nc(SCc2ccccc2Cl)ns1", "max activation": "17.6% [at 5 µM]"},
      {"smiles": "O=C(Nc1nc(SCc2ccccc2)ns1)C1CCC1", "max activation": "30.8%"},
      {"smiles": "Nc1nc(SCc2ccccc2)ns1", "max activation": "14.6% [at 5 µM]"},
      {"smiles": "Cc1ccccc1CSc1nnc(N)s1", "max activation": "16.2% [at 19.5 µM]"},
      {"smiles": "Cc1ccccc1CSc1n[nH]c(N)n1", "max activation": "25.1% [at 1.2 µM]"},
      {"smiles": "O=C(Nc1ccccc1)Nc1nc(SCc2ccccc2)ns1", "max activation": "11.1%"},
      {"smiles": "O=C(Nc1nc(SCc2ccccc2)ns1)C1CC=CCC1", "note": "(configuration not stated)", "max activation": "65.2%"},
      {"smiles": "Nc1nc(SCc2ccc(F)cc2)ns1", "max activation": "15.9% [at 1.2 µM]"},
      {"smiles": "Cc1cccc(CSc2nsc(N)n2)c1", "max activation": "24.3% [at 19.5 µM]"},
      {"smiles": "Nc1nc(SCc2ccc(Cl)cc2Cl)ns1", "max activation": "32.3% [at 0.3 µM]"},
      {"smiles": "Nc1nc(S(=O)(=O)Cc2ccccc2)ns1", "max activation": "18.5% [at 0.6 µM]"},
      {"smiles": "Cc1ccccc1CSc1nsc(N)n1", "max activation": "27.9% [at 19.5 µM]"}
    ]}
  ]
}
